# This is part of a sample that, as a whole, favours compounds with a hit. Of some 83,000 tested, about 20% had one in any assay.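 Step 1: grow cells in 96-well plates. Step 2: add test compound at a single concentration. Step 3: incubate 48 h. Step 4: record percent growth.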 Unmarked numbers belong to inactive results. Activity calls are given as the source filed them. How the source made its calls: active means growth percent below 10; inactive means the rest.
# Key:
# Assay in all cases: NCI-60 one-dose screen, 48 h (100 = growth as untreated, 0 = no growth, -100 = all killed)
# Details in all cases: 10 µM unless noted
# [1] = tested on: NCI-H226 lung
# [2] = tested on: HOP-62 NSCLC
# [3] = tested on: NCI-H460 lung
# [4] = tested on: HOP-92 NSCLC
# [5] = tested on: NCI-H522 lung
# [6] = tested on: A549/ATCC NSCLC
# [7] = tested on: COLO 205 colon
# [8] = tested on: DU-145 prostate
# [9] = tested on: K-562 leukemia
# [10] = tested on: MALME-3M melanoma
# [11] = tested on: MDA-MB-231 breast
# [12] = tested on: RXF 393 renal
# [13] = tested on: SF-268 CNS
# [14] = tested on: SF-295 CNS
# [15] = tested on: SF-539 CNS
# [16] = tested on: UACC-257 melanoma
# [17] = tested on: M14 melanoma
# [18] = tested on: NCI-H322M lung
# [19] = tested on: 786-0 renal
Structure (SMILES),growth [1],growth [2],growth [3],growth [4],growth [5],growth [6],growth [7],growth [8],growth [9],growth [10],growth [11],growth [12],growth [13],growth [14] [%],growth [15],growth [16],growth [17],growth [18] [%],growth [19] [%]
Fc1ccc2c(-c3cncn3CCc3ccccc3)c[nH]c2c1,75.9%,87.4%,92.7%,65%,82%,87%,101%,104%,74.6%,91.4%,87.8%,79.6%,83.9%,83.5,94.6%,94.6%,90.8%,–,–
COc1ccc(C(=O)c2cc(C)c(OC)c(C)c2)c(OC)c1OC(=O)C(Cl)Cl,6.91% (active),17.4%,2.25% (active),21.7%,-10.8% (active),11%,73.5%,4.39% (active),8.43% (active),58.9%,18.8%,38.7%,25%,14.5,-16% (active),48.1%,-9.89% (active),42.8,13.1
N#Cc1c(-c2cccc([N+](=O)[O-])c2)nc(SCC(=O)c2ccc(Cl)cc2)[nH]c1=O,97.6%,87.4%,108%,94.3%,88.8%,101%,103%,105%,–,99.9%,99.3%,102%,97.7%,104,100%,105%,100%,96.8,96.7
OCc1cnccc1NCCCOc1ccccc1,92.9%,99.9%,106%,90.5%,100%,93.2%,123%,104%,–,104%,88.6%,104%,101%,104,102%,100%,109%,100,101
NC(=S)N1N=C(c2ccccc2)CC1c1cn(-c2ccccc2)nc1-c1ccc(OCc2ccccc2)cc1 (stereo not drawn),98.4%,101%,106%,80%,83.5%,91.7%,115%,104%,–,101%,99.2%,110%,101%,105,102%,92.9%,101%,94.9,98.4
Cc1c(C(=O)NCCC(=O)NO)sc2ncnc(Nc3ccc(F)c(Cl)c3)c12,104%,105%,100%,118%,95.6%,104%,117%,111%,113%,113%,103%,102%,96.5%,96.1,98%,99.7%,105%,108,105
CCCCCN1C=C/C(=C\C(=O)N(C)c2ccccc2Br)c2ccccc21,89.8%,95.3%,101%,94.7%,78.2%,90.9%,105%,109%,74.6%,91%,97.6%,101%,96.4%,95.1,99.6%,93%,104%,108,94.1
Cc1ccc(-c2nc3ccccn3c2/C=C2/C(=O)Nc3cc(Cl)ccc32)cc1,94.5%,83.7%,82.3%,110%,68.7%,90.6%,84%,65.5%,–,76.1%,76%,77.8%,63.3%,64.5,79.7%,91.1%,80.4%,98,92.7
COc1ccc(C(=O)CC#N)cc1,98%,122%,108%,119%,113%,104%,117%,107%,–,123%,96.8%,106%,107%,131,121%,102%,110%,120,107
CCCCCC(=O)Oc1ccc(/C(=C(/C)Cc2ccc(OC)cc2)c2ccc(OCCCN(C)C)cc2)cc1,93.3%,80.4%,69.6%,73.4%,98.1%,76.1%,55.6%,90.4%,6.07% (active),74.9%,66.1%,61.6%,70.1%,32.4,66.8%,75.9%,36.3%,92.1,58.4
N#C/C(=C\c1ccc([N+](=O)[O-])s1)c1nc2cc(Br)ccc2s1,-75.9% (active),-35.5% (active),-26.9% (active),-55.2% (active),-45.4% (active),5.93% (active),-74.8% (active),25.9%,-5.1% (active),-81.3% (active),-56.1% (active),-17.1% (active),6.29% (active),65.7,-71% (active),5.39% (active),-81.9% (active),85.6,–
c1ccc(-c2cn3c(ccc4ccccc43)n2)cc1,79%,68.4%,20.6%,65.6%,44.5%,47.1%,41.9%,87.8%,20.8%,80.7%,55.8%,86%,74.7%,60.2,62.6%,78.9%,32.2%,77.5,81.7
Cc1cnc(C(=O)Nc2nc3ccc(S(=O)(=O)Nc4ccc(C(C)(C)C)cc4)cc3[nH]2)cn1,31.3%,42.5%,1.67% (active),37.4%,24.4%,21.6%,6.64% (active),12.4%,11.4%,43.8%,30.6%,-13.9% (active),48.1%,21.9,-33.6% (active),59.1%,–,41.6,22.7
O=C1c2c(c3c4cccc(F)c4[nH]c3c3ccc4ccccc4c23)C(=O)N1O,54.1%,63.2%,10.9%,79.1%,30%,65.7%,57.4%,55.1%,–,76.8%,70.8%,46.9%,32.5%,47.9,40.4%,67.5%,38.3%,64,70.7
CC(Oc1ccc(C(=O)O)cc1C(F)(F)F)c1ccc(Oc2ccccc2)cn1 (stereo not drawn),97.6%,99.1%,104%,97.8%,88.2%,99.9%,130%,111%,82.8%,101%,101%,95.8%,94.6%,100,95.9%,97.7%,–,99.5,99.4
O=C(Nc1ccc(NC(=O)c2cc(=O)[nH]c3ccccc23)cc1)Nc1cccc(Cl)c1,70%,66.2%,86.3%,81.1%,84.6%,93.5%,90.1%,105%,83.5%,90%,78.7%,95.3%,65.3%,95.3,84.1%,98.2%,93%,80.2,98.3

# — PubChem BioAssay (NCI)
